Screening results from PubChem BioAssay.
DSG3 Ab inh = inhibitors of pemphigus antibody binding to DSG3, primary screen, biochemical, bead-based, flow cytometry, scFv-GFP; Desmoglein-3 (Homo sapiens), P32926; DSG3-coupled beads, scFv-anti-DSG3-GFP binding; hits give low values; binding (percent of control), % at 10 µM; hit rate 0.48% among 310,000;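 active = binding more than 3 SD below its plate's average and above zero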;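 also: hits lower antibody fragment binding to DSG3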
Target sequence (P32926 whole entry, looked up, the tested form may be a part): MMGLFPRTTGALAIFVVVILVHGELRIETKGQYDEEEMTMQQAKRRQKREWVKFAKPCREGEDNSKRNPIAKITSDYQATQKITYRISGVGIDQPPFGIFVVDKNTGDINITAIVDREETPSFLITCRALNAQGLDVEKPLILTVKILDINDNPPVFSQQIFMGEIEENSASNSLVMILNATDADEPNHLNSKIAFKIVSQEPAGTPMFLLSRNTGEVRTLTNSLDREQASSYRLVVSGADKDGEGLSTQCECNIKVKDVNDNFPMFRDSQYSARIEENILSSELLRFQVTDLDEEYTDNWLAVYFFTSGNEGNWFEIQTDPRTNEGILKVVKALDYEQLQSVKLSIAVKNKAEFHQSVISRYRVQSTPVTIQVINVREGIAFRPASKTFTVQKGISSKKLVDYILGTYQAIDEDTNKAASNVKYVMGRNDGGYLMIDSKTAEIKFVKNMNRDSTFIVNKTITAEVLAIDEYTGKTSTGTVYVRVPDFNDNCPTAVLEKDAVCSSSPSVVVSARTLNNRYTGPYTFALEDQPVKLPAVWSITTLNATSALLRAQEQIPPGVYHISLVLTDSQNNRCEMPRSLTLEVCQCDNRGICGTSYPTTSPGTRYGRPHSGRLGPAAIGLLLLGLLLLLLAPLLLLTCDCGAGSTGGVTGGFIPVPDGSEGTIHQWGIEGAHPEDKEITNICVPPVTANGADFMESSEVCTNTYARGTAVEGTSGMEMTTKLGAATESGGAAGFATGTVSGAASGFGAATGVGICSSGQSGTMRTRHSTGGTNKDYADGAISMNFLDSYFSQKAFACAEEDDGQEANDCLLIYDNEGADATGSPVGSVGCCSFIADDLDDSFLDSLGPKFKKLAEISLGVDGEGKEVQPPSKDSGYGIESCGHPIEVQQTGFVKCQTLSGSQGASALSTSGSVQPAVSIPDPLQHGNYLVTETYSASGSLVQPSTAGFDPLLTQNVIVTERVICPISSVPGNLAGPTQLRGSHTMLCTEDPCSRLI
NTR1 ag = agonists of human NTR1, primary screen, imaging, U2OS cells, beta-arrestin-GFP, high content; AID 493036, 2011; hit rate 0.17% among 330,000; NTR1-U2OS beta-arrestin-GFP spot imaging, agonist mode; Neurotensin receptor type 1 (Homo sapiens), P30989; activation, % at 20 µM;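 active = activation at or above 40% of the spot to cytoplasm intensity ratio, with at least 20 cells analyzed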;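 also: 0% = DMSO without peptide and 100% = 100 nM NTR1 peptide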
VLA-4 inh = inhibition in human VLA-4 binding assay, primary screen, VLA-4 allosteric modulator project, MLPCN library, flow cytometry, VLA-4 expressing cells. Integrin alpha-4 (Homo sapiens), P13612. inhibition, % (about 7 µM as worked out from the volumes in the protocol). ligand binding flow cytometry. hit rate 0.2% among 330,000; in the data active = inhibition above about 50%
AI-2 QS mod = Vibrio harveyi AI-2 quorum sensing modulators, primary screen, JMH597 strain, luminescence/OD600 ratio. Vibrio harveyi JMH597 AI-2 luminescence/OD600 ratio, 9 h; hits give low values; strain lacks LuxN and CqsS sensors; 0 = neutral-control median. activity change, % at 7.5 µM. hit rate 0.4% among 300,000. AID 2094, 2009; in the data active = activity change below about -75%, passing the limit was not always enough;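 also: luminescence divided by OD600 gain over 9 h not by final OD600 alone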
Numbers without * were called inactive; ? = inconclusive; . = no result shown; ! = a repeat was not active. In the library only some 1.1% were active in any assay of this set; here they are far more common.

SMILES | DSG3 Ab inh | NTR1 ag | VLA-4 inh | AI-2 QS mod
COc1ccc(CNC(=O)COC(=O)CCn2c(C)csc2=O)cc1OC | 99 | 0 | -11 | 16
O=C(CN1CCN(Cc2ccc(Cl)cc2)CC1)N/N=C/C=C/c1ccccc1[N+](=O)[O-] | 101 | 0 | 18 | 0
C1=C(c2ccccc2)Nc2ncnn2C1c1ccccc1 (stereo unspecified) | 69* | 1 | 37 | -5
Cc1ccc(-c2cnc3n2CCCCC3)cc1 | 100 | 1 | 18 | 12
CC1=[N+](C)c2c(ccc3cccnc23)C1(C)C | 79* | . | . | .
NC(=O)Cc1ccc(C(=O)c2ccc(F)cc2)s1 | 75* | 2 | 28 | -12
O=C(c1cc(C2CC2)nn1-c1ccccc1)N1CCN(c2ccccn2)CC1 | 103 | 1 | . | .
O=C(Nc1ccc(Cc2ccncc2)cc1)c1ccco1 | 97 | -2 | 7 | -82*
O=C(NCc1ccccc1)c1ncn(Cc2ccccc2)c1C(=O)NCc1ccccc1 | 107 | 5 | 0 | .
COc1ccc(NCC(=O)N/N=C2\CCc3ccccc32)cc1 | 106* | -1 | 4 | 17
C=CCNc1nc(-c2cccc(OC)c2O)nc2ccccc12 | 92* | 6 | -12 | 5
CCOc1ccc(NC(=O)NC2(C(=O)NCc3ccco3)CCCCC2)cc1 | 104 | 6 | 6 | 22
S=c1[nH]c(-c2ccccc2)cn1/N=C/c1cccnc1 | 80* | 0 | 11 | 13
O=S(=O)(NCc1cccs1)c1ccc(Br)cc1 | 104 | 1 | -4 | -2
O=C(N/N=C/c1ccncc1)c1sc2ccccc2c1Cl | -1.9* | 1 | 5 | 12
Cc1ccccc1CNC(=O)C(C)Sc1ccccc1 (stereo unspecified) | 115 | . | . | .
COCc1cc(C)nc(SCC(=O)Nc2cccc3cccnc23)c1C#N | 23* | 4 | -4 | 2
COc1ccc(CCC(=O)Nc2ncc(C)s2)cc1 | 98 | 2 | 3 | 4
COc1ccc(S(=O)(=O)NC(C)C(=O)NCc2ccncc2)cc1C (stereo unspecified) | 99 | 0 | 11 | 27
CC(C)Cn1c(N)c(C(=O)CSc2ccccc2)c(=O)n(C)c1=O | 90 | . | 2 | 32
Cc1ccc(CC(=O)Nc2ccc(S(=O)(=O)Nc3ncccn3)cc2)cc1 | 102 | -1 | 1 | -92*
NC1CCN(c2c(F)cc3c(=O)c(C(=O)O)cn(C4CC4)c3c2Cl)C1 (stereo unspecified) | 93 | -1 | 3 | -88*
Cc1n[nH]c(=S)n(NC(=O)/C=C/C(=O)Nn2c(=S)[nH]nc(C)c2=O)c1=O | 36* | . | . | 34
CC(C)CC(=O)Nc1nnc(S(=O)(=O)N2CCc3ccccc32)s1 | 99 | 2 | 23 | 8
CCOC(=O)CCCCCC(=O)Nc1ccc2c(c1)C(=O)N([C@@H](C)CO)C[C@@H](C)[C@H](CN(C)S(=O)(=O)c1cccs1)OCCCC[C@H](C)O2 | 97 | . | . | .
SMILES | DSG3 Ab inh | NTR1 ag | VLA-4 inh | AI-2 QS mod
Cc1ccc(NC(=O)CCCN2C(=O)/C(=C/C=C/c3ccccc3)SC2=S)cc1 | 85* | -1 | -21 | 2
O=C(O)CCN1C(=O)/C(=C/c2ccc(-c3nc4ccccc4s3)o2)SC1=S | 98 | -1 | 9 | 15
O=C(O)Cc1sc(N/N=C\c2ccncc2)nc1-c1ccccc1 | 88 | 0 | -3 | 7
O=C(CCCCCCC(=O)c1ccccc1)c1ccccc1 | 62* | 0 | 0 | 63
O=S(=O)(c1ccccc1)c1ccc(C(F)(F)F)cn1 | 101 | 0 | 4 | -20
O=C(COC(=O)COc1ccc(Cl)cc1Br)NC1CCCC1 | 105 | . | . | .
CCc1ccc(S(=O)(=O)/N=C2\C=C(NS(=O)(=O)c3ccccc3)C(=O)c3ccccc32)cc1 | 49* | 2 | . | 18
Cc1cccc(CSc2nnc(-c3ccco3)n2C)c1 | 127 | 2 | 16 | -21
Cc1cccc(CN2C(=O)/C(=C\c3ccc(C(=O)NCCN4CCOCC4)cc3)Sc3ccccc32)c1 | ? | 18 | 8 | 5
CCn1c(C(C#N)/C(=N\S(=O)(=O)c2cccs2)c2ccccc2)nc2ccccc21 (stereo unspecified) | 74* | 2 | -5 | 17
O=C(CCNC(=O)c1ccco1)Nc1ccc(C(F)(F)F)cc1 | . | -1 | 8 | 14
CCCCc1ccc(NC(=O)CC(C)(C)C)cc1 | 101 | 6 | 18 | -76*
C/C(=N\Nc1nc2ccccc2[nH]1)c1ccccn1 | 95 | 2 | 12 | -87*
Nc1ncnc2c(C3OC(CO)C(O)C3O)c[nH]c12 (stereo unspecified) | 94 | . | . | .
O=C(CSc1ccccc1)Nc1ccc(S(=O)(=O)Nc2ncccn2)cc1 | . | -1 | 12 | -67
Cc1ccc(NC(=O)c2ccccc2)cc1 | 98 | 0 | -6 | 15
O=C(CCNC(=O)c1ccco1)NC(Cc1c[nH]c2ccccc12)C(=O)O (stereo unspecified) | . | -1 | 7 | .
O=C(COC(=O)C1CC1)Nc1ccc2c(c1)OCO2 | 97 | -1 | 9 | -16
Oc1cc(CNC2CCCCC2)c(O)cc1CNC1CCCCC1 | 83 | . | . | .
O=C(Nc1ccc(Nc2ccccc2)cc1)c1ccco1 | 104 | -1 | 16 | -96*
CCOC(=O)N1CCN(S(=O)(=O)N2CCCC(C(=O)NCc3cc(OC)ccc3OC)C2)CC1 (stereo unspecified) | 97 | . | . | .
CCc1ccc(CNC(=O)c2ccc3nc(C4CCCCC4)oc3c2)nc1 | . | 1 | 3 | 18
CCN1CCN(Cc2ccc(NC(=O)c3ccc(C)c(NC(=O)C(=O)c4c[nH]c5ccccc45)c3)cc2C(F)(F)F)CC1 | 103 | 41*! | 16 | 43
CS(=O)(=O)c1ccc(Cl)c(NC(=O)c2ccc(-n3cncn3)c([N+](=O)[O-])c2)c1 | 101 | . | . | .
Cc1c(O)cc2c(c1O)C(=O)CC(c1ccc(O)cc1)O2 (stereo unspecified) | 77* | -3 | 28 | 34
SMILES | DSG3 Ab inh | NTR1 ag | VLA-4 inh | AI-2 QS mod
CCOc1cc2c(cc1OCC)CN(C(=O)c1cccc(S(=O)(=O)N3CCCC3)c1)CC2 | 99 | 0 | 13 | .
COC(=O)[C@]1(Cc2ccccc2)N[C@H](CN(C)C(=O)Nc2ccccc2)[C@@H]2C(=O)N(Cc3ccccc3)C(=O)[C@@H]21 | 105 | 8 | 43 | .
O=C(Nc1nccs1)c1ccc(N2C(=O)[C@@H]3[C@H](C2=O)[C@H]2C=C[C@@H]3C2)cc1 | 69* | 1 | -2 | 18
COC(=O)c1ccc2c(c1C(=O)OC)CN(S(=O)(=O)C(C)(C)C)[C@@H]2CCO | 92 | . | . | .
CCOC(=O)c1sc(=S)n(Cc2ccccc2)c1N | 111 | -1 | 1 | -86*
CS(=O)(=O)Nc1ccccc1C(=O)Nc1ccccc1Cl | 66* | 1 | -2 | 138
COc1cc(OC)cc(C(=O)OCc2cc3ccccc3[nH]c2=O)c1 | 80* | -1 | -7 | 24
COc1ccc(NC(=O)COc2ccc(C(=O)OCC(=O)N(C(C)C)C(C)C)cc2OC)cc1 | 110 | 1 | 14 | 28
